Reference: PubChem BioAssay (Tox21)
Results filed as inconclusive are left out. A call without a number means that no potency is given here. The source made the active and inactive calls. Unless noted, calls come from the whole dose curve.

What was measured:
[1] = Nuclear factor erythroid 2-related factor 2/antioxidant responsive element (Nrf2/ARE) small molecule agonists: qHTS cell viability counter screen in human keratinocytes (AID 1919968; active = well fitted curve in the direction sought with a large enough effect in the repeat runs; an effect the other way counts as inactive or inconclusive; note: nearly all actives have a fitted effect of over 55% in size); conditions: KeratinoSens HaCaT ARE cells viability, CellTiter-Fluor, 24 h; series mostly up to 92.4 µM
Outline: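 CellTiter-Fluor fluorescence, read 1 h after reagent, gave viability in the same wells as the ARE-luciferase assay. KeratinoSens cells (1,500/well) had 23 h compound exposure at 37 C/5% CO2 following 5 h plating.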

[2] = Nuclear factor erythroid 2-related factor 2/antioxidant responsive element (Nrf2/ARE) small molecule agonists: luciferase reporter gene qHTS assay in human keratinocytes (AID 1919969); conditions: KeratinoSens HaCaT ARE-luciferase, luminescence, 24 h; series mostly up to 92.4 µM; note: nearly all actives have a fitted effect of over 35% in size; note: potency is the fitted concentration of half-maximal effect
[3] = target: Gonadotropin-releasing hormone receptor (Homo sapiens) (UniProt P30968); test: Human gonadotropin-releasing hormone receptor (GnRHR) small molecule agonists, calcium flux assay in GnRHR-HEK293 cells (AID 1920063); conditions: calcium flux fluorescence, agonist mode; series mostly up to 57.6 µM; note: nearly all actives have a fitted effect of over 35% in size
Sequence of Gonadotropin-releasing hormone receptor (Homo sapiens) (P30968 whole entry, looked up): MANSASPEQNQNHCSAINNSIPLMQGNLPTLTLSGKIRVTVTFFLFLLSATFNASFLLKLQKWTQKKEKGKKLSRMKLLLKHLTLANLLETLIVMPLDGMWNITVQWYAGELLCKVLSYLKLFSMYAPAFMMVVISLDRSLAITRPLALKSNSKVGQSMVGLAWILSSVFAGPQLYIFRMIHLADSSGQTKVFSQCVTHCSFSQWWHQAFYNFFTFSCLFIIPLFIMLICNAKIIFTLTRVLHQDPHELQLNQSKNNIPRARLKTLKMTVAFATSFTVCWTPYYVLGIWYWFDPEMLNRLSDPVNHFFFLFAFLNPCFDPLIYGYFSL
Outline: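 Agonist mode: compounds at 15 concentrations, in triplicate, went onto calcium dye-loaded GnRHR-HEK293 cells. Intracellular calcium was then followed as 480/540 nm fluorescence at 1 s intervals over 3 min.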

[4] = target: KiSS-1 receptor (Homo sapiens) (UniProt Q969F8); test: Human kisspeptin (KISS1R) small molecule agonists, calcium flux assay in KISS1R-HEK293 cells (AID 1920064; active = well fitted curve in the direction sought with a large enough effect in the repeat runs; an effect the other way counts as inactive or inconclusive); conditions: KISS1R-HEK293, calcium flux fluorescence, agonist; series mostly up to 76.8 µM
Sequence of KiSS-1 receptor (Homo sapiens) (Q969F8 whole entry, looked up): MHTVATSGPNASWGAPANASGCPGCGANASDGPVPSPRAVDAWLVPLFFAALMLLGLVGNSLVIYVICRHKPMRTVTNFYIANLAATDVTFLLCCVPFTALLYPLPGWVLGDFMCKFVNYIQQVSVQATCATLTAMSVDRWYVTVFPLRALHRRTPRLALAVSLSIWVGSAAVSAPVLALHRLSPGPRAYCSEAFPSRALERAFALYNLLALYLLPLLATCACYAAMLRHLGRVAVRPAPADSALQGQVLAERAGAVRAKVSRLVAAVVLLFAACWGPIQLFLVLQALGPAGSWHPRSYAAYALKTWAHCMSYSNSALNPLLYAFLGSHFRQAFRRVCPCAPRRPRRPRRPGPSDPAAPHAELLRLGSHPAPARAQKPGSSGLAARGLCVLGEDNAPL
Outline: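 Agonist mode: intracellular calcium rise tracked at 1 s intervals over 3 min (480/540 nm) immediately after compound addition to dye-loaded KISS1R-HEK293 stable cells. Each compound tested at 15 concentrations in triplicate.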

[5] = G protein-coupled receptor (GPCR) small molecule agonists, calcium flux assay: HEK293 wild type cell line counter screen (AID 1920065); conditions: HEK293 WT calcium flux, fluorescence, agonist mode; series mostly up to 57.6 µM
Outline: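 Calcium flux counter screen: compound added in agonist mode at 15 concentrations in triplicate to dye-loaded parental HEK293 cells. Fluorescence (480/540) read kinetically for 3 min; ATP served as positive control.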

[6] = p53 small molecule agonists, cell-based qHTS assay with human liver microsomes (AID 1963577); conditions: HCT-116 p53RE-bla with human liver microsomes, ratio, 16 h; series mostly up to 66 µM; note: potency is the fitted concentration of half-maximal effect
Outline: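 Cells carrying a p53-responsive bla reporter were rested 5 h (37 C, 5% CO2) before compound transfer. Human liver microsomes plus NADPH, 0.5 mg/mL final apiece, supplied metabolism during the 16 h 37 C exposure.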

[7] = p53 small molecule agonists, cell-based qHTS assay with human liver microsomes: qHTS cell viability counter screen (AID 1963579); conditions: p53RE-bla HCT-116 viability, ATP luminescence, 16 h, HLM; series mostly up to 66 µM; note: nearly all actives have a fitted effect of over 45% in size
Outline: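 Seed p53RE-bla cells at 4,000 per well; incubate 5 h at 37 C; add compound, human liver microsomes and NADPH; incubate 16 h at 37 C; add CellTiter-Glo; after 30 min at room temperature, read luminescence.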

[8] = p53 small molecule agonists, cell-based qHTS assay with rat liver microsomes: qHTS cell viability counter screen (AID 1963580); conditions: p53RE-bla HCT-116 + rat microsomes, ATP viability, 16 h; series mostly up to 66 µM; note: nearly all actives have a fitted effect of over 45% in size
Outline: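 Luminescent ATP readout (CellTiter-Glo, 30 min at room temperature) reports viability of p53RE-bla HCT-116 cells after 16 h at 37 C with test compounds under metabolic activation by rat liver microsomes and NADPH at 0.5 mg/mL final each.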

[9] = p53 small molecule agonists, cell-based qHTS assay (AID 1963582; active = well fitted activation curve with a large enough effect in the signal ratio in the repeat runs, not every such curve was filed as active; the % refers to the signal ratio); conditions: HCT-116 p53RE-bla reporter, beta-lactamase FRET ratio, 16 h; series mostly up to 66 µM
Outline: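 Read-out is beta-lactamase FRET fluorescence after 2 h at room temperature with LiveBLAzer B/G substrate. p53 response element-bla cells were treated 16 h at 37 C with compounds in DMSO, added 5 h after seeding.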

[10] = target: 5-hydroxytryptamine receptor 2A (Homo sapiens) (UniProt P28223); test: 5-hydroxytryptamine receptor 2A (HTR2A) small molecule agonists, cell-based qHTS assay (AID 1963587); conditions: HTR2A-CHO cells, calcium flux fluorescence, agonist mode; series mostly up to 76.8 µM; note: nearly all actives have a fitted effect of over 30% in size
Sequence of 5-hydroxytryptamine receptor 2A (Homo sapiens) (P28223 whole entry, looked up): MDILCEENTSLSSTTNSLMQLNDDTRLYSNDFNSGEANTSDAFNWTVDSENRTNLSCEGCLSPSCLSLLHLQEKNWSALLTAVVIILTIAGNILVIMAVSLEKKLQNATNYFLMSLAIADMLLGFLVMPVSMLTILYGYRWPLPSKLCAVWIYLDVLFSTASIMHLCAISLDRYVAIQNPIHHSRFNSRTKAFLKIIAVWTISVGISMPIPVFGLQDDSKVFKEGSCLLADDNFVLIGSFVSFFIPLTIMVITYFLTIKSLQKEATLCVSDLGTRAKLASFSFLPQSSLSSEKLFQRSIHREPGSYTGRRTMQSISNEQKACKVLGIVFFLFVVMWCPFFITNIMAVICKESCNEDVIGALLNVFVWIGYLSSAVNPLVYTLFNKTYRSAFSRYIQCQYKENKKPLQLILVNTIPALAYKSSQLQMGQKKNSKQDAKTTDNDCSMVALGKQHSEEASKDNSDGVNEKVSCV
Outline: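 HTR2A-CHO cells, plated 18 h at 37 C/5% CO2, dye-loaded 1 h at 37 C; compounds in DMSO added by pin tool (agonist mode). Intracellular calcium flux read as kinetic fluorescence on FDSS over 2 min at 1 s intervals.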

[11] = target: Muscarinic acetylcholine receptor M1 (Homo sapiens) (UniProt P11229); test: Cholinergic receptor muscarinic 1 (CHRM1) small molecule antagonists, cell-based qHTS assay (AID 1963588); conditions: CHRM1-CHO antagonist mode, calcium flux fluorescence; series mostly up to 61.5 µM; note: nearly all actives have a fitted effect of over 40% in size
Sequence of Muscarinic acetylcholine receptor M1 (Homo sapiens) (P11229 whole entry, looked up): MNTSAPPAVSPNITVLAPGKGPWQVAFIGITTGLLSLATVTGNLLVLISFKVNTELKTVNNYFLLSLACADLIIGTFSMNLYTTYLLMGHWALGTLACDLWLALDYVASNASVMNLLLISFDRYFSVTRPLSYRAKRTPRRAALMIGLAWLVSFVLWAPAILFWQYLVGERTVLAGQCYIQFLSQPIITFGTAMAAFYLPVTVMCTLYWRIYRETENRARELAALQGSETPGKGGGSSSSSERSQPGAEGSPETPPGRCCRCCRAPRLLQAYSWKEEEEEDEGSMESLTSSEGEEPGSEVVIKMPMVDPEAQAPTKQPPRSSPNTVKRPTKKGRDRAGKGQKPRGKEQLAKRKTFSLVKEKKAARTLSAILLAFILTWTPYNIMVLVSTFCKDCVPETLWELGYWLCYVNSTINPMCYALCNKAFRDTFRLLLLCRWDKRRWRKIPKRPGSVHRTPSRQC
Outline: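 Compounds were tested at 15 concentrations in three independent runs. Dye-loaded CHRM1-CHO cells were exposed 5 min at room temperature before stimulation by acetylcholine added at 50nM. Intracellular calcium was read kinetically on FDSS for 3 min.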

[12] = target: Muscarinic acetylcholine receptor M1 (Homo sapiens) (UniProt P11229); test: Cholinergic receptor muscarinic 1 (CHRM1) small molecule agonists, cell-based qHTS assay (AID 1963589); conditions: CHRM1-CHO cells, agonist mode, calcium flux fluorescence; series mostly up to 76.8 µM; note: nearly all actives have a fitted effect of over 35% in size
Outline: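 Agonist-mode calcium-flux screen: compounds at 15 concentrations, three independent runs, were pin-transferred onto dye-loaded human CHRM1-CHO cells. Fluorescence was then recorded kinetically every second over minutes.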

[13] = target: Beta-2 adrenergic receptor (Homo sapiens) (UniProt P07550); test: Adrenergic beta2 receptor (ADRB2) small molecule antagonists, cell-based qHTS assay (AID 1963592); conditions: CHO-ADRB2 cells, isoproterenol-stimulated cAMP HTRF ratio, 0.5 h; series mostly up to 92.4 µM; note: nearly all actives have a fitted effect of over 50% in size
Sequence of Beta-2 adrenergic receptor (Homo sapiens) (P07550 whole entry, looked up): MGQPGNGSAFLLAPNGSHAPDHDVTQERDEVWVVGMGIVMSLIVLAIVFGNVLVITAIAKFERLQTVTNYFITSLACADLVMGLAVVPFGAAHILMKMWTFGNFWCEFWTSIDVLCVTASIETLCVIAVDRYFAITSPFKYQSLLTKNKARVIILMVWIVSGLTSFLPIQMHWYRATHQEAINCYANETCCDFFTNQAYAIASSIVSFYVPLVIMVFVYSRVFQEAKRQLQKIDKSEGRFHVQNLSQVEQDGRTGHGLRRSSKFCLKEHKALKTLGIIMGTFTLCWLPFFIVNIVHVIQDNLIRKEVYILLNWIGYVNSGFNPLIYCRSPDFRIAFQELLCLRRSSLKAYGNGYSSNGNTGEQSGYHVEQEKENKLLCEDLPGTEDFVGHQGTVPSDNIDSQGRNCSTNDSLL
Outline: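 Assay format: CHO-ADRB2 cells, 18-20hr seeding at 37C/5% CO2, then compound plus 1nM isoproterenol agonist mix for 0.5hr RT. Homogeneous time-resolved fluorescence cAMP detection after 1hr, expressed as 665/615 nm ratio.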

[14] = target: D(2) dopamine receptor (Homo sapiens) (UniProt P14416); test: Dopamine D2 receptor (DRD2) small molecule agonists, cell-based qHTS assay (AID 1963594); conditions: HEK293-DRD2 cAMP HTRF, agonist mode, 30 min; series mostly up to 92.4 µM; note: nearly all actives have a fitted effect of over 35% in size
Sequence of D(2) dopamine receptor (Homo sapiens) (P14416 whole entry, looked up): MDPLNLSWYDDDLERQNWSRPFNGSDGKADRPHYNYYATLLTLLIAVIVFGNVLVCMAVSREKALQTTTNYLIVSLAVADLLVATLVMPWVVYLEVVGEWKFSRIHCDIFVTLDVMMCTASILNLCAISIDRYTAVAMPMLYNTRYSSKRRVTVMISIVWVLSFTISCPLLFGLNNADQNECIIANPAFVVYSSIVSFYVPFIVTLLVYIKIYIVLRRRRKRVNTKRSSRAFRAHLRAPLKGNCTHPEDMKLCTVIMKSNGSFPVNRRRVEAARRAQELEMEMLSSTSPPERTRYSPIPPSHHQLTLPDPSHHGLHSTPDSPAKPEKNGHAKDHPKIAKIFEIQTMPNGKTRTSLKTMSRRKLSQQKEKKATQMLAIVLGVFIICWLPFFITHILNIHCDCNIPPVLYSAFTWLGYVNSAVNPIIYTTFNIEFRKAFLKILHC
Outline: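 HEK293 cells stably expressing DRD2 were cultured 24 h at 37 C, then given Ro20-1724 (0.1 mM final) and compounds for 10 min at room temperature. NKH477 (200nM) was then added for 30 min. cAMP was read by HTRF.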

[15] = target: D(2) dopamine receptor (Homo sapiens) (UniProt P14416); test: Dopamine D2 receptor (DRD2) small molecule antagonists, cell-based qHTS assay (AID 1963595; active = well fitted inhibition curve with a large enough effect in the signal ratio in the repeat runs, with a control signal flat; the % refers to the signal ratio); conditions: HEK293-DRD2 cAMP HTRF antagonist mode; series mostly up to 92.4 µM
Outline: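 HTRF cAMP read-out at 665 and 620 nm emission (340 nm excitation). Antagonist mode: compounds were tested against 12 nM quinpirole in DRD2-HEK293 cells, with 200 nM NKH477 raising cAMP and 0.1 mM Ro20-1724 blocking its breakdown.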

[16] = p53 small molecule agonists, cell-based qHTS assay: qHTS cell viability counter screen (AID 1963581); conditions: p53RE-bla HCT-116 viability, ATP luminescence, 16 h; series mostly up to 66 µM; note: nearly all actives have a fitted effect of over 45% in size
Outline: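 Counter screen read by CellTiter-Glo luminescence (ATP content, 30 min at room temperature), run in the same wells as the beta-lactamase reporter read. HCT-116 p53RE-bla cells saw compounds for 16 h at 37 C.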

[17] = cAMP Responsive Elements (CRE) small molecule agonists, cell-based qHTS assay (AID 1963590); conditions: CRE-bla HEK293T, beta-lactamase FRET ratio, 3 h; series mostly up to 92.4 µM
Outline: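 Agonist mode: compound added to CRE-bla HEK 293T cells (2,000/well, 18 h after plating) for 3 h at 37 C/5% CO2. Reporter activity detected via FRET beta-lactamase substrate, 2 h room-temperature loading.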

[18] = cAMP Responsive Elements (CRE) small molecule antagonists, cell-based qHTS assay (AID 1963591; active = well fitted inhibition curve with a large enough effect in the signal ratio in the repeat runs, not every such curve was filed as active; the % refers to the signal ratio); conditions: CRE-bla HEK293T, beta-lactamase FRET ratio; series mostly up to 92.4 µM
Outline: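 Antagonist mode: compounds are added alongside the adenylyl cyclase activator NKH477 (0.25 uM final) to CRE-bla HEK293T cells for 3 h. LiveBLAzer FRET substrate, 2 h at room temperature, reports bla expression.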

[19] = p53 small molecule agonists, cell-based qHTS assay with rat liver microsomes (AID 1963578); conditions: HCT-116 p53RE-bla, beta-lactamase ratio, 16 h; series mostly up to 66 µM
Outline: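 Fluorescence from a beta-lactamase reporter under a p53 response element was measured after cells had been incubated 16 h at 37 C with test compound and rat liver microsomes plus NADPH (0.5 mg/mL final each).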

[20] = target: 5-hydroxytryptamine receptor 2A (Homo sapiens) (UniProt P28223); test: 5-hydroxytryptamine receptor 2A (HTR2A) small molecule antagonists, cell-based qHTS assay (AID 1963586); conditions: HTR2A-CHO cells, DOI-induced calcium flux, fluorescence; series mostly up to 61.5 µM; note: nearly all actives have a fitted effect of over 45% in size; note: potency is the fitted concentration of half-maximal effect
Outline: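 CHO cells stably expressing human HTR2A were plated for 18 h at 37 C, then loaded with calcium dye for 1 h. Compounds were preincubated 5 min at room temperature before DOI (4 nM solution) was added. Kinetic fluorescence was read for 3 min.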

SMILES	Potency [1]	Potency [2]	Potency [3]	Potency [4]	Potency [5]	Potency [6]	Potency [7]	Potency [8]	Potency [9]	Potency [10]	Potency [11]	Potency [12]	Potency [13]	Potency [14]	Potency [15]	Potency [16]	Potency [17]	Potency [18]	Potency [19]	Potency [20]
CCOP(=S)(OCC)SCn1nnc2ccccc2c1=O	inactive	inactive	inactive	inactive	inactive	3.24 µM (active)	inactive	inactive	inactive	inactive	inactive	inactive	inactive	inactive	inactive	–	–	–	–	–
CN(C)C(=O)Nc1cccc(OC(=O)NC(C)(C)C)c1	inactive	inactive	inactive	inactive	inactive	inactive	inactive	inactive	inactive	inactive	inactive	inactive	inactive	inactive	inactive	inactive	inactive	inactive	–	–
CC1N=C(N)OC1c1ccccc1 (stereo unspecified)	inactive	inactive	inactive	inactive	inactive	–	inactive	inactive	inactive	inactive	inactive	inactive	inactive	inactive	–	inactive	inactive	inactive	inactive	inactive
CSCCCN=C=S	inactive	61.1 µM (active)	inactive	inactive	inactive	inactive	inactive	–	inactive	inactive	inactive	inactive	inactive	inactive	inactive	inactive	inactive	inactive	–	inactive
CCCCC(CC)COC(=O)OOC(C)(C)C (stereo unspecified)	inactive	inactive	inactive	inactive	inactive	inactive	inactive	–	inactive	inactive	inactive	inactive	inactive	–	–	inactive	inactive	inactive	–	inactive
C=CCc1ccc(OC(=O)Cc2ccccc2)c(OC)c1	inactive	inactive	inactive	inactive	inactive	–	inactive	inactive	inactive	inactive	inactive	–	–	inactive	inactive	inactive	inactive	–	inactive	inactive
CCN(CC)c1c([N+](=O)[O-])cc(C(F)(F)F)c(N)c1[N+](=O)[O-]	inactive	inactive	inactive	inactive	inactive	inactive	–	inactive	inactive	inactive	–	inactive	–	inactive	inactive	–	–	–	–	–
Oc1ccc2ccc3cccc4ccc1c2c34	inactive	61.1 µM (active)	inactive	inactive	inactive	inactive	inactive	inactive	inactive	inactive	inactive	inactive	–	–	–	inactive	inactive	–	–	–
CNC(=O)Oc1ccc(N(C)C)c(C)c1	inactive	24.3 µM (active)	inactive	inactive	inactive	10.2 µM (active)	inactive	inactive	inactive	inactive	inactive	inactive	inactive	inactive	inactive	inactive	inactive	inactive	–	–
CCCN(CCC)C(=O)Cc1c(-c2ccc(Cl)cc2)nc2ccc(Cl)cn12	inactive	inactive	inactive	inactive	inactive	inactive	inactive	inactive	inactive	inactive	inactive	inactive	inactive	inactive	inactive	inactive	–	–	–	–
CC(C)(C)c1ccc(OP(=O)(Oc2ccccc2)Oc2ccccc2)cc1	inactive	inactive	inactive	inactive	inactive	inactive	inactive	inactive	–	inactive	inactive	–	inactive	inactive	inactive	–	inactive	inactive	–	8.45 µM (active)
Cc1ccccc1OP(=O)(Oc1ccccc1C)Oc1ccccc1C	inactive	48.8 µM (active)	inactive	inactive	inactive	1.83 µM (active)	–	inactive	–	inactive	inactive	inactive	inactive	–	–	inactive	–	inactive	–	inactive
